Results from ChEMBL document CHEMBL4513216, “Probing the Open Global Health Chemical Diversity Library for Multistage-Active Starting Points for Next-Generation Antimalarials” (ACS Infect Dis, 2020).
The campaign covered roughly 69,000 compounds. About 8,600 (12%) showed an effect of 50% or more. Shown is part of a subset that was picked to be rich in strong results.

Test system: Plasmodium berghei
Experiment: Screen against P. berghei liver stage (PbLuc), transformed with Luciferase, at 10uM
Type: functional, HepG2
Settings: tested at 10 uM

In order of falling INHIBITION:
1. Cn1cncc1CN1CCCC1c1cncc(Oc2ccc(Cl)cc2)n1 (stereo unspecified)  96.6%
2. O=C(O)C1CC2(CCN(c3nccc4ccccc34)CC2)CN1 (stereo unspecified)  93.1%
3. CN1CCC2(COCCN(Cc3cccc(C#N)c3)C2)C1 (stereo unspecified)  89.6%
4. Fc1ccccc1-c1nnn(CCCc2nn[nH]n2)n1  78.8%
5. Cn1cncc1CN1CCCC1c1cncc(Oc2ccc(F)cc2)n1 (stereo unspecified)  67.7%
6. COc1cc(C(=O)N2CCCS2(=O)=O)ccc1OC(C)C  66.7%
7. c1ccc(-n2nnnc2NCc2ccc3c(c2)OCO3)cc1  64.5%
8. CN1CCC2(C=C(C(=O)N(C)C)c3ccccc32)CC1  63.8%
9. COCCN1CCN(Cc2ccncc2)[C@H]2CS(=O)(=O)C[C@H]21  63.5%
10. Cc1ncsc1C(=O)NC1CCN(Cc2ccc(C(F)(F)F)cc2)CC1  62.6%
11. Nc1nnc(Cn2nnc(-c3ccccc3F)n2)s1  61.8%
12. CN1CCC2(COCCN(Cc3ccc4c(c3)OCO4)C2)C1 (stereo unspecified)  61.5%
13. Cc1cc(C)n(NC(=O)c2ccc(Cl)cc2Cl)c(=O)c1  60.4%
14. O[C@]12CCNC[C@H]1CN(c1ccnc3ccccc13)CC2  56.7%
15. COCCN1CCN(Cc2nccs2)[C@H]2CS(=O)(=O)C[C@H]21  55.7%
16. CC(O)(CNC(=O)c1c(F)cccc1Cl)c1ccco1 (stereo unspecified)  55.6%
17. Cc1cc(C)cc(C(=O)NCCCNc2ncccn2)c1  55.4%
18. O[C@]12CCNC[C@H]1CN(c1nccc3ccccc13)CC2  53.9%
19. CN(C)CC(=O)N1CCCC1c1cncc(Oc2ccc(F)cc2)n1 (stereo unspecified)  53%
20. CCC(=O)N1CCC2(C=C(C(=O)N(C)C)c3ccccc32)CC1  53%
21. COCCN1CCN(Cc2ccc(Cl)cc2)[C@H]2CS(=O)(=O)C[C@H]21  52.1%
22. CN(Cc1ccc2c(c1)OCCO2)Cc1nnnn1-c1ccccc1  51.2%
23. Cc1cc(C)n(NC(=O)c2ccccc2F)c(=O)c1  47.1%
24. COCCN1CCC2(COCCN(Cc3ccc4c(c3)OCO4)C2)C1 (stereo unspecified)  46.7%
25. O=C(NCC(O)(c1ccco1)C1CC1)c1c(F)cccc1Cl (stereo unspecified)  46.7%
26. CCOc1ccc(CN2CCN(CCOC)[C@@H]3CS(=O)(=O)C[C@@H]32)cc1  45.8%
27. Nc1nnc(CCCn2nnc(-c3ccccc3F)n2)s1  44.7%
28. Cc1cnn(C2CCCN(C(=O)c3ccc(C(N)=O)cn3)C2)c1 (stereo unspecified)  44.3%
29. CCc1c(O)nc2nc(N3CCCC3)nn2c1C  44.1%
30. COCCN1CCN(Cc2cccnc2)[C@H]2CS(=O)(=O)C[C@H]21  43%
31. CCOc1ccc(C(=O)NCCCNc2ncccn2)cc1  41.5%
32. CCN1CCC2(C=C(C(=O)N(C)C)c3ccccc32)CC1  41.2%
33. Cc1ccc(CN2CCC(NC(=O)c3scnc3C)CC2)cc1  40.9%
34. Cc1nc(C)n(CC2CCCN2CC(=O)Nc2cc(C)on2)n1 (stereo unspecified)  40.2%
35. CCc1ccc(CN2CCN(CCOC)[C@@H]3CS(=O)(=O)C[C@@H]32)cc1  39.4%
36. CNCC(=O)N1CCCC1c1cncc(Oc2ccc(F)cc2)n1 (stereo unspecified)  38.2%
37. Cc1c(Br)cccc1S(=O)(=O)NCc1ccnn1C  37.1%
38. CC(C)COC(C)C(=O)NCCNC(=O)C(C)C (stereo unspecified)  36.8%
39. COCC(C)NC(=O)c1sccc1-n1cnnn1 (stereo unspecified)  36.5%
40. c1ccc(-n2nnnc2CNCc2ccc3c(c2)OCCO3)cc1  34.9%
41. CCC(=O)N1CCC2(C=C(C(=O)N3CCCC3)c3ccccc32)CC1  34.9%
42. CN1CCC(C(=O)N2CCC(c3ccc4c(N)n[nH]c4n3)CC2)CC1  34.75%
43. Nc1cnn(CC(=O)N2CCCCC2)c1  34%
44. CCN1CC2(CCC1=O)CCN(Cc1cccc(C#N)c1)CC2  33.4%
45. CCN(C)C(=O)Cn1c(-c2ccco2)nn(-c2ccccc2OC)c1=O  33.3%
46. Cc1ncccc1Oc1cncc(C2CCCN2Cc2cncn2C)n1 (stereo unspecified)  32.8%
47. COCCn1ccnc1CN1CCc2[nH]cnc2C1c1cnn(C)c1C (stereo unspecified)  32.2%
48. COCCN1CCN(Cc2ccc(C(C)=O)cc2)[C@H]2CS(=O)(=O)C[C@H]21  32.1%
49. Cc1cc(-c2nnn(CCNS(C)(=O)=O)n2)ccc1F  31.8%
50. COCCN1CCC(Cc2cncc(-c3ccc(C(=O)O)cc3)n2)CC1  31.6%
51. CC(C)(N)C(=O)N1CCCC1c1cncc(Oc2ccc(F)cc2)n1 (stereo unspecified)  31.1%
52. CC(C)CN1CCC2(C=C(C(=O)N(C)C)c3ccccc32)CC1  30.3%
53. O=C(C1CC=CC1)N1CCCn2nnc(CNc3ncccn3)c2C1  29.5%
54. CC(=O)N1CC2(CCN(c3nccc4ccccc34)CC2)CC1C(=O)O (stereo unspecified)  29.2%
55. O=C(CCCNc1ncccn1)Nc1cc(C(F)(F)F)c[nH]c1=O  29.15%
56. COCCN1CCN(Cc2ccc(F)c(C)c2)[C@H]2CS(=O)(=O)C[C@H]21  28.5%
57. CS(=O)(=O)N1CCOCC2(CCN(C(=O)c3ccco3)CC2)C1  27.6%
58. Cc1nnc(N2CC[C@@]3(O)CCNC[C@H]3C2)c2ccccc12  25.8%
59. O=C(CCCNC(=O)NCC1CCCO1)Nc1ccc(Cl)cc1 (stereo unspecified)  25.8%
60. c1cc2c(cc1CN1CCCC3(CCOC3)C1)OCO2 (stereo unspecified)  25.4%
61. COCCN1CCC(NCc2ccc(F)cc2F)C1 (stereo unspecified)  25.4%
62. O=C(Cn1cc(Cl)cn1)N1CCCC(c2cc3ccccc3cn2)C1 (stereo unspecified)  24.4%
63. O=C(COc1ccccc1)NCCNC(=O)c1scnc1Cl  23.5%
64. Fc1ccccc1CN1CCC[C@H](Cn2nnc(-c3cccs3)n2)C1  21.6%
65. CCN(CC)C(=O)c1ccn(COc2c(Cl)cccc2Cl)n1  20.9%
66. Cc1cccnc1C(=O)N1C[C@@H]2CC[C@H](Oc3cccc(F)c3)[C@@H]2C1  20.8%
67. CCCc1cc(=O)[nH]c(-c2ccccc2CN(C)CCn2cccn2)n1  16.1%
68. CN(C)c1nccnc1N1CC[C@@]2(O)CCNC[C@H]2C1  15.8%
69. Cc1cc(C2CCCN2C(=O)c2cc3c(s2)CCC3)no1 (stereo unspecified)  15.3%
70. NC(=O)CN1CCCC1c1cncc(Oc2ccc(Cl)cc2)n1 (stereo unspecified)  13.5%
71. CSCC(=O)N1CCc2c(cnc(C)c2-c2noc(-c3cc[nH]n3)n2)C1  12.1%
72. CCOc1ccc(C(=O)N2CCCS2(=O)=O)cc1OC  11.2%
73. CC(=O)N1CCCC1c1cncc(Oc2ccc(F)cc2)n1 (stereo unspecified)  11.1%
74. Cn1ccnc1CN1CCCC(CCCc2ccccn2)(C(N)=O)C1 (stereo unspecified)  10.9%
75. CCc1nc(CN2CCN(C(=O)c3csnn3)CC2)cs1  10.2%
76. CC(O)(CNC(=O)c1c(F)cccc1Cl)C1CC1 (stereo unspecified)  9.79%
77. CN(Cc1ccc2c(c1)OCO2)Cc1nc(Cc2ccccc2)no1  9.56%
78. O[C@]12CCNC[C@H]1CN(c1ncccc1Cl)CC2  7.6%
79. Cc1ccc(N2CCCN(C(=O)CCCn3ccnc3C)CC2)nn1  7.18%
80. CCCOc1ccc2ccccc2c1CN1CC[C@@]2(O)CCNC[C@H]2C1  5.41%
81. COc1ccc(C(=O)N2CCCS2(=O)=O)cc1OC  5.03%
82. O=C(NCCc1ccco1)Nc1cc(C(F)(F)F)c[nH]c1=O  4.8%
83. NC(=O)c1c[nH]nc1NCc1ccc2c(c1)OCO2  4.35%
84. Cc1cc(Cl)ccc1NCc1ccc(C(=O)N(C)C)[nH]1  3.03%
85. CCCOC(=O)N1CCCC2(CCN(Cc3cccc(C#N)c3)C2)C1 (stereo unspecified)  2.7%
86. Cn1cc(-c2nnc3sc(C4CC4)nn23)cn1  0.87%
87. OCCc1ncnn1Cc1cccc(Cl)c1  0.426%
88. O=c1cccnn1CC1CN(c2ncc(F)cn2)Cc2nccn2C1 (stereo unspecified)  -3.33%
89. CN(C)CCO[C@H]1C[C@@H](O)C12CCN(c1nccc3ccccc13)CC2  -3.58%
90. COc1ccc(Oc2cncc(C3CCCN3C(C)=O)n2)cc1 (stereo unspecified)  -3.98%
91. CC1c2ncc(CNC(=O)C3CC3)n2CCN1Cc1nccs1 (stereo unspecified)  -4.32%
92. N#Cc1c[nH]nc1NCc1ccc2c(c1)OCO2  -5.51%
93. CNS(=O)(=O)CCCn1nnc(-c2ccc(F)c(C)c2)n1  -6.51%
94. Cc1ncsc1C(=O)NC1CCN(Cc2ccc(C(N)=O)cc2)CC1  -12.2%
95. COc1cc(OC)cc(C(=O)NCCCNc2ncccn2)c1  -14.1%
96. CS(=O)(=O)Cc1ccc(C(=O)NC2CCc3nccn3C2)o1 (stereo unspecified)  -16.38%
97. CNC(=O)N1CC[C@H]2N(C)CC[C@@]2(C(=O)N2CCOCC2)CC1  -18.4%
98. NC(=O)COc1ccc(C(=O)N2CCCC(n3ccnc3)C2)cc1 (stereo unspecified)  -19.4%
99. COCCN1CCN(Cc2nc3c(s2)CCCC3)[C@H]2CS(=O)(=O)C[C@H]21  -27.6%
100. Cc1cnc(C)c(N2CCC3(CCCN(C4CCOCC4)C3=O)C2)n1 (stereo unspecified)  -30%
101. CC(C)N1CCC2(C=C(C(=O)N(C)C)c3ccccc32)CC1  -41.6%
102. Cc1cc(C)n(NC(=O)c2ccccc2C)c(=O)c1  -46.4%
103. O=C(Cc1ccc2c(c1)CCC2)N1CCN(c2cnccn2)CC1  -46.4%
104. COc1cccc(CN2CCCCC2Cn2nc(C)nc2C)c1 (stereo unspecified)  -59.4%
105. COc1ccc(C(=O)N2CCN(CCO)CC2)c(F)c1  -61.4%
106. CCc1cnc(N2C[C@@H](NC(=O)c3cscn3)[C@H]3COC[C@H]32)nc1  -82.5%
